Measurements as given in PubChem BioAssay AID624351 (Southern Research Specialized Biocontainment Screening …, 2012).
In all, about 2,400 compounds went through this assay and about 1,400 (58%) were called active.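 The calls were made as follows: active = inhibition of 30% or more at any tested dose; inconclusive = primary hits over the limit that were never retested; inactive = the rest.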 The set was probably picked from earlier hits. This is one part of the list.

Test: ADP Hunter readout inhibition without MgcRacGAP – biochemical, coupled enzyme counter-screen, artefact control for MgcRacGAP inhibitor project, dose response (AID 624351);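 also: signal is the ADP detection kit reading of free GDP without any GAP enzyme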;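 as to inhibition: 0% = median positive control wells and 100% = median negative control wells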
Details: fluorescence, no MgcRacGAP; series mostly up to 80 µM; inhibition: at the top concentration

Row | Structure (SMILES) | IC50 | inhibition
1 | CCOc1cc(/C=N/NC(=O)c2ccccc2-n2cccc2)ccc1O | 44.9 µM (active) | 
2 | O=C(NC(=S)N1CCN(c2ccc(O)cc2)CC1)c1ccco1 | 38.7 µM (active) | 
3 | O=C(CCc1ccc(O)c(O)c1)N/N=C/c1ccc2c(c1)OCO2 |  | 9.28% (inactive)
4 | c1ccc(CCNCCCOc2cccc3ccccc23)cc1 |  | 17.6% (inactive)
5 | O=C(O)CCN1C(=O)/C(=C/c2ccc(-c3nc4ccccc4s3)o2)SC1=S |  | -0.68% (inactive)
6 | CC(C1SC(=S)NC1=O)C1SC(=S)NC1=O (stereo not drawn) |  | -10.8% (inactive)
7 | CCOc1ccccc1/C=c1\sc2ncnn2c1=O |  | 1.49% (inactive)
8 | O=C(O)C1CCN(Cc2cnn(-c3ccccc3)c2-n2cccc2)CC1 |  | 2.8% (inactive)
9 | CN(C)c1ccc(O)c2c1CC1CC3[C@@H](N(C)C)C(=O)C(C(N)=O)=C(O)[C@]3(O)C(=O)C1=C2O (stereo partly drawn) |  | -7.5% (inactive)
10 | COc1ccc(OCCn2ccnc2C)cc1 |  | 13.6% (inactive)
11 | CCOc1cc(/C=C2\SC(N3CCCC(C)C3)=NC2=O)ccc1O (stereo not drawn) | 33.4 µM (active) | 
12 | CCOc1cc(/C=C2\C(=O)ON=C2c2ccccc2)cc(Br)c1O |  | 0.5% (inactive)
13 | COC(=O)CCNCCSc1nnc(-c2ccco2)n1Cc1ccccc1 |  | 19.6% (inactive)
14 | Cc1c(NC(=O)CNCc2ccc3c(c2)OCO3)c(=O)n(-c2ccccc2)n1C |  | 6.4% (inactive)
15 | O=C(CN1CCN(Cc2ccccc2)CC1)NC(c1ccccc1)c1ccccc1 |  | 15.2% (inactive)
16 | Oc1ccc(C2=Nn3c(nnc3-c3ccco3)SC2)cc1O | 14.2 µM (active) | 
17 | Cc1cc(/C=C(\C#N)C(=O)N2CCCCC2)cc(C)c1O | 56.9 µM (active) | 
18 | COc1ccc2c(c1)-c1nc(N)sc1CC2 | 42.2 µM (active) | 
19 | COc1cc(CC(=O)OCC(=O)Nc2ccc(N(C)C)cc2)cc(OC)c1OC | 68 µM (active) | 
20 | CC(=C/c1ccccc1)/C=N/n1c(-c2ccco2)n[nH]c1=S | 66.7 µM (active) | 
21 | CCOc1cc(/C=N\n2nnnc2N)ccc1O | 45.1 µM (active) | 
22 | Nc1cc(C(F)(F)F)ccc1N1CCOCC1 | 30.2 µM (active) | 
23 | COc1ccc(/C=N/Nc2nc(N3CCCC3)nc(N3CCCC3)n2)cc1O | 71.1 µM (active) | 
24 | COc1cc(CN2CCC(C(=O)N3CCCC(C)C3)CC2)cc(Br)c1O (stereo not drawn) |  | 13.1% (inactive)
25 | CCOc1cc(N2CCOCC2)c(OCC)cc1NCC(=O)N1CCN(Cc2ccccc2)CC1 |  | 27.6% (inactive)
26 | O=C1CCCC2=C1Sc1ccc(Cl)cc1N2 | 65.6 µM (active) | 

Row | Structure (SMILES) | IC50 | inhibition
27 | O=C1CCCC(O)=C1C=Nc1ccc(O)cc1 | 18.6 µM (active) | 
28 | O=C(Cc1coc2cc(O)ccc12)N1CCN(S(=O)(=O)c2ccc(Br)cc2)CC1 | 21.6 µM (active) | 
29 | COCCNC(=O)CN(C(=O)Cn1nnc2ccccc21)c1ccc(C)cc1 |  | 5.89% (inactive)
30 | CC1=NN(c2ccc(Cl)c(C(=O)O)c2)C(=O)/C1=C/c1ccc(-c2ccccc2[N+](=O)[O-])o1 |  | 8.7% (inactive)
31 | CCn1c(=O)n(CC)c2cc(N3CCCC3)c(NC(=O)c3cccc(Cl)c3)cc21 |  | -3.54% (inactive)
32 | C[n+]1ccc(/C=C/c2ccccc2O)c2ccccc21 |  | 5.2% (inactive)
33 | Cc1ccsc1/C=N/Nc1cccc(C(=O)O)c1 | 72.9 µM (active) | 
34 | C/C(CC(=O)Nc1ccc(N(C)C)cc1)=N\NC(=O)c1ccc([N+](=O)[O-])cc1 | 59.5 µM (active) | 
35 | NNc1ccc([N+](=O)[O-])c2[nH][nH]c(=O)c12 |  | -1.61% [at 10 µM] (inactive)
36 | CC(C)CC(=O)N1CCN(Cc2cccc([N+](=O)[O-])c2)CC1 |  | 13.1% (inactive)
37 | O=c1c(-c2ccccc2)c[nH]n1-c1cccc([N+](=O)[O-])c1 | 41.6 µM (active) | 
38 | OCCNCCSc1nc(C2CCCCC2)n(-c2ccccc2Cl)n1 |  | 13.2% (inactive)
39 | COc1cc(/C=c2\sc3n(c2=O)CCCN=3)ccc1O | 17.7 µM (active) | 
40 | Oc1ccc(N=Cc2cc(Br)c(N3CCOCC3)o2)cc1 | 64.7 µM (active) | 
41 | CCN(CC)c1ccc(C(=C2C=CC(=[N+](CC)CC)C=C2)c2ccccc2)cc1 |  | 4.2% (inactive)
42 | OC1CCN(C(=S)Nc2ccc(Nc3ccccc3)cc2)CC1 | 36.5 µM (active) | 
43 | Cc1cc(C)c(C)c(OCCNCc2ccccc2)c1 |  | 20.3% (inactive)
44 | COc1cc(N=Nc2c(C)n(C)n(-c3ccccc3)c2=O)ccc1N | 47.2 µM (active) | 
45 | CCOCCCNC(=O)/C(C#N)=C/c1ccc([N+](=O)[O-])o1 |  | -11.2% (inactive)
46 | O=C(N/N=C/c1ccc(O)cc1)Nc1cccc2nsnc12 | 61.4 µM (active) | 
47 | COc1cc(/C=N/NC(=S)NCCN2CCOCC2)ccc1O | 21.8 µM (active) | 
48 | COc1cc(/C=C2\SC(c3ccc(C)cc3)=NC2=O)cc(OC)c1O |  | 18.2% (inactive)
49 | CCN(CC)c1ccc(/C=N/NC(=O)c2ccoc2C)cc1 |  | 24.6% (inactive)
50 | CS(=O)(=O)c1ccc2c(c1)sc1nc(=O)c(/C=C3/C=CC(=O)C(O)=C3)c(N)n12 | 60.1 µM (active) | 
51 | COc1cc(/C=C/c2sc3ccccc3[n+]2CCCS(=O)(=O)[O-])ccc1O | 22.2 µM (active) | 
52 | COc1ccc(N)cc1NC(=O)CN1CCOCC1 |  | 26.4% (inactive)

Row | Structure (SMILES) | IC50 | inhibition
53 | COc1ccc(C(=O)N2CCN(C3CCN(Cc4ccccc4)CC3)CC2)cc1OC |  | 21.6% (inactive)
54 | COc1cc(/C=N/NS(=O)(=O)c2ccc(C)c([N+](=O)[O-])c2)ccc1O | 37.1 µM (active) | 
55 | O=C(c1cccc(F)c1)N1CCN(C2CCCCC2)CC1 |  | 18.3% (inactive)
56 | Cc1ccc(Cl)cc1-c1ccc(C=Nc2ccc(N3CCOCC3)cc2)o1 | 11.4 µM (active) | 
57 | COc1ccc(N2CCC(CNC(=S)Nc3cccc(C)c3)C2)cc1 (stereo not drawn) | 72.2 µM (active) | 
58 | COc1cc(/C=N/NC(=O)CNC(=O)c2ccc3c(c2)OCCO3)ccc1O | 58.4 µM (active) | 
59 | COc1ccccc1CNCC(=O)Nc1ccc(N(C)C)cc1 | 63.3 µM (active) | 
60 | Cc1ccn2c(=S)[nH]nc2c1 | 46.7 µM (active) | 
61 | CCN(CC)c1ccc(NS(=O)(=O)c2ccc(-c3ccc(=O)[nH]n3)o2)c(C)c1 |  | 7.93% (inactive)
62 | O=C(CNC(=O)c1cccs1)N/N=C/c1ccc(O)cc1O | 60.5 µM (active) | 
63 | Fc1ccc(CNCc2ccccc2Cl)cc1 |  | 16.5% (inactive)
64 | CCCC(=O)NC(=S)Nc1cccc2c(O)cccc12 | 46.4 µM (active) | 
65 | O=[N+]([O-])c1cc(Br)c(O)c(C=Nc2ccc(N3CCOCC3)cc2)c1 | 13.4 µM (active) | 
66 | COc1cccc(CNCc2ccccc2Br)c1OC |  | 12.1% (inactive)
67 | O=c1oc2ccccc2c2c1C(c1ccc(Cl)cc1)Nc1ccc3ccccc3c1-2 (stereo not drawn) |  | 2.98% (inactive)
68 | O=C(/C=C/c1ccc(O)c(O)c1)NC(=O)c1ccccc1O | 21.9 µM (active) | 
69 | Cc1ccc(C)c(OCC(O)CN2CCC(C)CC2)c1C (stereo not drawn) |  | 12.6% (inactive)
70 | Cc1c(-c2ccccc2)sc(N)c1C(=O)N1CCOCC1 | 41.6 µM (active) | 
71 | Oc1ccc(-c2csc(-c3cccnc3)n2)cc1O | 11 µM (active) | 
72 | O=C(CN1CCCCCC1)Nc1nc2ccccc2s1 |  | 13.2% (inactive)
73 | CCc1ccccc1NC(=S)NCC1CCN(c2ccc(OC)cc2)C1 (stereo not drawn) | 65.3 µM (active) | 
74 | O=C(CSc1cn[nH]n1)Nc1cccc(C(=O)O)c1 |  | 4.45% (inactive)
75 | O=C(CCn1cnc2ccccc21)N/N=C/c1ccc(O)cc1 | 57.4 µM (active) | 
76 | CCN(CC)S(=O)(=O)c1ccc(C)c(NC(=O)CN2CCN(Cc3ccccc3)CC2)c1 |  | 23.3% (inactive)
77 | CCOc1cc(/C=N/NC(=O)CN2CCCCC2)ccc1O | 55.5 µM (active) | 
78 | CCc1nnc(N/N=C/c2c(C)[nH]c3ccccc23)n1N | 45.9 µM (active) | 

Row | Structure (SMILES) | IC50 | inhibition
79 | Cc1ccc(C)n1/N=C1/NC(=O)CS1 |  | -5.01% [at 10 µM] (inactive)
80 | Cc1cc(N)c2cc(NC(=O)/C=C/c3ccccc3Cl)ccc2n1 |  | 16.5% (inactive)
81 | CN(C)CCNC(C(=O)Nc1cccc(C(F)(F)F)c1)c1ccccc1 (stereo not drawn) |  | 27.1% (inactive)
82 | Cc1c(O)ccc2c3c(c(=O)oc12)CCCC3 | 23.7 µM (active) | 
83 | Cc1ccc(OCCCN2CCCC2)c(C)c1 |  | 20.9% (inactive)
84 | O=C(O)c1c2c(nc3ccccc13)/C(=C/c1ccc(O)cc1)CCC2 | 60.2 µM (active) | 
85 | CCn1c(/C=C/c2ccc(O)cc2)nc2ccccc2c1=O | 44.8 µM (active) | 
86 | CC(=O)Oc1ccc2c(=O)c(Oc3ccccc3)coc2c1OC(C)=O |  | 24.6% (inactive)
87 | CN(C)CCNc1ccc2nnn3c4ccc(O)cc4c(=O)c1c23 |  | -17.4% [at 40 µM] (inactive)
88 | O=C1c2ccccc2C(=O)N1/N=C/c1ccc(O)c(O)c1 | 33.2 µM (active) | 
89 | Cc1ccn2c(NC3CCCC3)c(-c3ccncc3)nc2c1 | 49 µM (active) | 
90 | Cc1ccccc1C(OCC(O)CN1CCN(CCO)CC1)c1ccccc1 (stereo not drawn) |  | 26.4% (inactive)
91 | COc1ccc(NC2CCCN(C(=O)CCN3CCCC3=O)C2)cc1OC (stereo not drawn) |  | 28% (inactive)
92 | CCN1CCN(CCCOc2ccc(Cl)cc2Br)CC1 |  | 27.8% (inactive)
93 | c1ccc(-c2ccccc2OCCCCn2ccnc2)cc1 |  | 13.5% (inactive)
94 | CN(C)c1ccc(/C=N\Nc2ccccn2)cc1 | 33.4 µM (active) | 
95 | O=C(O)c1ccccc1C(=O)Nc1ccc(Nc2ccccc2)cc1 | 62.4 µM (active) | 
96 | Cc1ccc(-c2n[nH]c(=S)n2/N=C/c2ccc(C(=O)O)cc2)cc1 | 69.7 µM (active) | 
97 | CC1CC(C)(C)N(C(=O)CN2CCN(C)CC2)c2ccccc21 (stereo not drawn) |  | 23.8% (inactive)
98 | CCN(CC)c1ccc(N=Cc2c(C)[nH]c3ccccc23)cc1 | 41.6 µM (active) | 
99 | O=C(CCl)NCCN1C(=O)S/C(=C\c2cccnc2)C1=O |  | -1.45% (inactive)
100 | COc1cc(/C=N/Nc2ccc(C(=O)O)cc2)ccc1O | 36.1 µM (active) | 
101 | CCOc1cc(/C=N/NC(=O)c2ccc(NC(=O)C3CC3)cc2)ccc1O | 83.2 µM (active) | 
102 | Cc1cccc2sc(NNC(=O)c3cc(=O)c4ccccc4o3)nc12 | 64.9 µM (active) | 
103 | CCN(CC)S(=O)(=O)c1cccc(NC(=O)CNC2CCCCCC2)c1 |  | 23% (inactive)
